Measured values reported in PMC7862700, “An all-to-all approach to the identification of sequence-specific readers for epigenetic DNA modifications on cytosine”.

How the values were obtained:
Experiment in all cases: DAPPL (digital affinity profiling via proximity ligation, sequencing); 10 mM Tris-HCl pH 7.5, 50 mM NaCl, 1 mM DTT, 4% glycerol, room temperature, 30 min; GST-TFs on glutathione beads, 16-mer random dsDNA library, 0.1% formaldehyde crosslink after washing; high values mean tight binding
Conditions in all cases: protein: recombinant; tags: N-terminal GST; dsDNA, one strand shown
[1] = target: T1, FLI1 (Homo sapiens, UniProt Q01543 1-452)
T1 sequence: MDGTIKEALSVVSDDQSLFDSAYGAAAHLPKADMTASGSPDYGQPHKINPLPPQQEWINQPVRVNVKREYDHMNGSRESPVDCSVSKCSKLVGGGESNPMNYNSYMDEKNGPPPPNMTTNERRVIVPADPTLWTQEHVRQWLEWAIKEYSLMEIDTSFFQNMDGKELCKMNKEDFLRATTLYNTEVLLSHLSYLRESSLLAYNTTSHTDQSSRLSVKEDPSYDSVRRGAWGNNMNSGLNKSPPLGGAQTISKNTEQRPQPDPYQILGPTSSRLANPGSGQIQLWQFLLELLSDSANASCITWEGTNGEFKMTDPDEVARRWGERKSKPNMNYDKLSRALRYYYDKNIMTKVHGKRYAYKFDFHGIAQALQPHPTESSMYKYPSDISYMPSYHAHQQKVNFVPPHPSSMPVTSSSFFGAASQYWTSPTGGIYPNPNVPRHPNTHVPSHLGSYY
In short: (§1)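 After expression in yeast as GST fusions, human transcription factors were bound to glutathione beads, DNA-barcoded and mixed with a tag-only sample. The pools were incubated with 200 nmole of a 16-mer random double-stranded DNA library in Tris/NaCl/DTT/glycerol buffer (30 min, room temperature), washed and crosslinked with 0.1% formaldehyde. Proximity ligation with BsaI/T4 ligase ran for 1 h at 37 °C, before PCR amplification and sequencing on an Illumina NextSeq500. Binding signal is a hexamer's read frequency for a factor divided by its frequency for the tag-only sample.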

[2] = target: T2, ELK1 (Homo sapiens, UniProt P19419 1-428)
T2 sequence: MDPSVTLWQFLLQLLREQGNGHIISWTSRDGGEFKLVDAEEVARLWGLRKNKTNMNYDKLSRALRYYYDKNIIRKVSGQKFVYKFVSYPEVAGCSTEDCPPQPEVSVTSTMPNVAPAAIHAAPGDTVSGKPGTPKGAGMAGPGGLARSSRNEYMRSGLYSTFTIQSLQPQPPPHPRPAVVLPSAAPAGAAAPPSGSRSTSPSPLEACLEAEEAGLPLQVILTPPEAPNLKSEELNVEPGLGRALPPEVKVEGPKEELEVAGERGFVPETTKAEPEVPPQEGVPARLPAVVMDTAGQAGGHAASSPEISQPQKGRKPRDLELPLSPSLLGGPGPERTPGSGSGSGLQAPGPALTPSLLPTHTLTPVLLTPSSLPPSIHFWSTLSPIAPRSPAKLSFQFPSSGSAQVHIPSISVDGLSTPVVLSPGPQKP
In short: as §1

[3] = target: T3, GABPA (Homo sapiens, UniProt Q06546 1-454)
T3 sequence: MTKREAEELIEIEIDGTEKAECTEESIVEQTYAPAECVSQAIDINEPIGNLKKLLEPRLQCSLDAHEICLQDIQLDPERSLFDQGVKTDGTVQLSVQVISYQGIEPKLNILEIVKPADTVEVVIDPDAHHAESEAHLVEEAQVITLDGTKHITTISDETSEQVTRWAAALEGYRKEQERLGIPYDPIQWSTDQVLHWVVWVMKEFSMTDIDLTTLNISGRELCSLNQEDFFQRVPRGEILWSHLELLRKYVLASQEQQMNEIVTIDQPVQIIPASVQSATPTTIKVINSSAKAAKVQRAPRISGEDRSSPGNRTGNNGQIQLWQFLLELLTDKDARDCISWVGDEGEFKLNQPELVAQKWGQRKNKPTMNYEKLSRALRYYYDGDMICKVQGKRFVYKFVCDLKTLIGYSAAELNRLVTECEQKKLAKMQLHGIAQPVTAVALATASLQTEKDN
In short: as §1

[4] = target: T4, ERG (Homo sapiens, UniProt P11308 1-479)
T4 sequence: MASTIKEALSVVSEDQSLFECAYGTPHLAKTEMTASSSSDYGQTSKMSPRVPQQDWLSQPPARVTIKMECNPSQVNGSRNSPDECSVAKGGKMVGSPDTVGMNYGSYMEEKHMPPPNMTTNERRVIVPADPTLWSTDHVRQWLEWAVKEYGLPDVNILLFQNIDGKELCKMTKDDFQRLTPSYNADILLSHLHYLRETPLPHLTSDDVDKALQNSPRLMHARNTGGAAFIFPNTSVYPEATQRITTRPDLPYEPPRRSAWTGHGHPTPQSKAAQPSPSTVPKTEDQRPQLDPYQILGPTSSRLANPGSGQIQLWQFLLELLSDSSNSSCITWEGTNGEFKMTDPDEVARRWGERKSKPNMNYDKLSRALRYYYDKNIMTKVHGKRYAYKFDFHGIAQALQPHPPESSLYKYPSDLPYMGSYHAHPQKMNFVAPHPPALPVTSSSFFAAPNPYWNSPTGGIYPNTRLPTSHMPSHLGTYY
In short: as §1

[5] = target: ELF1 (Homo sapiens, UniProt P32519 1-619)
In short: as §1

[6] = target: T5, EHF (Homo sapiens, UniProt Q9NZC4 1-300)
T5 sequence: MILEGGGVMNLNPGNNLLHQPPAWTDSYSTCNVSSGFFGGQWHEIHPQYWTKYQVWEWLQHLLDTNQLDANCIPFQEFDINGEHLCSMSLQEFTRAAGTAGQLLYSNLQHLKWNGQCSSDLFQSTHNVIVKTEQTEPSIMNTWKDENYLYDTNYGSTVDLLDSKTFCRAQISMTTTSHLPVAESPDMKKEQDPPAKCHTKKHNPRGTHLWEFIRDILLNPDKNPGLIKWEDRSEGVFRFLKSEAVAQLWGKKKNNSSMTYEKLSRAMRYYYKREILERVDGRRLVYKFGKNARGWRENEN
In short: as §1

[7] = target: SPI1 (Homo sapiens, UniProt P17947 1-270)
In short: as §1

[8] = target: SPIB (Homo sapiens, UniProt Q01892 1-262)
In short: as §1

[9] = target: T6, ELK3 (Homo sapiens, UniProt P41970 1-407)
T6 sequence: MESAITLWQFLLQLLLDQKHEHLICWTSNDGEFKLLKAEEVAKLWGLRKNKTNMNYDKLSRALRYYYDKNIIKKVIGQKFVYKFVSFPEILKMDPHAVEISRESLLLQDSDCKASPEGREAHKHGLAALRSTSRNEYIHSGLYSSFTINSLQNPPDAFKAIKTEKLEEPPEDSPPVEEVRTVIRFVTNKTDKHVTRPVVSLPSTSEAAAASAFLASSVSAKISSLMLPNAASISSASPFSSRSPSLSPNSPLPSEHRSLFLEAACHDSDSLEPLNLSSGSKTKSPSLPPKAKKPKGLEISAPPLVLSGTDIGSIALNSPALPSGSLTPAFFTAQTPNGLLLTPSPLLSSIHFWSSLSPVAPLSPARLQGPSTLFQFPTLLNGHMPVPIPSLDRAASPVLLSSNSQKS
In short: as §1

[10] = target: T7, FEV (Homo sapiens, UniProt Q99581 1-238)
T7 sequence: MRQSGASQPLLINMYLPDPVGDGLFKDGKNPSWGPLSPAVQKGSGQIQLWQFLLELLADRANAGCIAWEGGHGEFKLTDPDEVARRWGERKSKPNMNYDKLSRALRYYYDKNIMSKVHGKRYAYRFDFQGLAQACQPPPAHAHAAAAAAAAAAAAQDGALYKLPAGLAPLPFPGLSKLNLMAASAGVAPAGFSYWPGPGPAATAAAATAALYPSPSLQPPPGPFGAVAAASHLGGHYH
In short: as §1

[11] = target: ETV5 (Homo sapiens, UniProt P41161 1-510)
In short: as §1

[12] = target: T8, SPIC (Homo sapiens, UniProt Q8N5J4 1-248)
T8 sequence: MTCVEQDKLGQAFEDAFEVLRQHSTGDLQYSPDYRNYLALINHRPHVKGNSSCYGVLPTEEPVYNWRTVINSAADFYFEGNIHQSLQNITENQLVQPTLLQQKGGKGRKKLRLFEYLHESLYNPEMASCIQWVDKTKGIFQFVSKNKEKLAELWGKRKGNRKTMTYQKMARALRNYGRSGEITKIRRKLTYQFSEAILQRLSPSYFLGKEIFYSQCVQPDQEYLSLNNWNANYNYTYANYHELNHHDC
In short: as §1

[13] = target: ELF4 (Homo sapiens, UniProt Q99607 1-663)
In short: as §1

[14] = target: T9, ELK4 (Homo sapiens, UniProt P28324-2 1-405)
T9 sequence: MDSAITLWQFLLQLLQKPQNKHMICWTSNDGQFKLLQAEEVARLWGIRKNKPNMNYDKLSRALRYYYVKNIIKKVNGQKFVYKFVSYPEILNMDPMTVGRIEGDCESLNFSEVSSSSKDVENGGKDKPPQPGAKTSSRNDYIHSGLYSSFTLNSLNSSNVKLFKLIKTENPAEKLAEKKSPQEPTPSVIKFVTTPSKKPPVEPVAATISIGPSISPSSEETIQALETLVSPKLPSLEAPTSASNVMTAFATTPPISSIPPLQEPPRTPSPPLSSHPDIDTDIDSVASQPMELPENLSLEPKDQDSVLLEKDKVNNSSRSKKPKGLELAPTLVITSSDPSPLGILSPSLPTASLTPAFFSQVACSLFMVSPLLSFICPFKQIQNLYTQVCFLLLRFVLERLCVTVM
In short: as §1

[15] = target: T10, ETV2 (Homo sapiens, UniProt O00321 1-342)
T10 sequence: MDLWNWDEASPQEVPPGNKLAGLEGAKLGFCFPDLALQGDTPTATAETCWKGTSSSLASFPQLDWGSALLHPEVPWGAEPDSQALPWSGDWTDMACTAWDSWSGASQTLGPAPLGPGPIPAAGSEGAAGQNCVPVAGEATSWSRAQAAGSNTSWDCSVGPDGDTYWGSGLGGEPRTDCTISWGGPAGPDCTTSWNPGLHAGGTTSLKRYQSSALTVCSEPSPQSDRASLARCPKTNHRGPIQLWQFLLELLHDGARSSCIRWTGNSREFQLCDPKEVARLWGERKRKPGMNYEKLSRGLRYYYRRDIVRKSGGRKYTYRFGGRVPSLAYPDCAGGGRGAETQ
In short: as §1

[16] = target: T11, ELF3 (Homo sapiens, UniProt P78545 1-371)
T11 sequence: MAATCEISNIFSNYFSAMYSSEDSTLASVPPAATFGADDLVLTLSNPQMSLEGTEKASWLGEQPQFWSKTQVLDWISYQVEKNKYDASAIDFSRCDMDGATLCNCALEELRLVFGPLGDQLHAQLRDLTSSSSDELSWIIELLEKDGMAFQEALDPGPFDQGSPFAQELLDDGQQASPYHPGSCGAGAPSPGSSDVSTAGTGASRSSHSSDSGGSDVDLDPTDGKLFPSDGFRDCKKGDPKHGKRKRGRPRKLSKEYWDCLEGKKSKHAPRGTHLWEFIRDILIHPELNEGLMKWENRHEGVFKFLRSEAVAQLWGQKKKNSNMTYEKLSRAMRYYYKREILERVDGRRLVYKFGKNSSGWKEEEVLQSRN
In short: as §1

[17] = target: CRX (Homo sapiens, UniProt O43186 1-299)
In short: as §1

[18] = target: ETV1 (Homo sapiens, UniProt P50549 1-477)
In short: as §1

Chain of SPIB (Q01892 whole entry): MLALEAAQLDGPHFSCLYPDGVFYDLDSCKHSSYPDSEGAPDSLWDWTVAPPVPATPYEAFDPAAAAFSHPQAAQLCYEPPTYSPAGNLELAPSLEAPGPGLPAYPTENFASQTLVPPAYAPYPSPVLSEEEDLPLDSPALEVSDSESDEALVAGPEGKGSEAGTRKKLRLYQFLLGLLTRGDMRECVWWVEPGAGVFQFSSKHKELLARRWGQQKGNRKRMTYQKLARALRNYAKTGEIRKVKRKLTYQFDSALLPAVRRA
Chain of ELF1 (P32519 whole entry): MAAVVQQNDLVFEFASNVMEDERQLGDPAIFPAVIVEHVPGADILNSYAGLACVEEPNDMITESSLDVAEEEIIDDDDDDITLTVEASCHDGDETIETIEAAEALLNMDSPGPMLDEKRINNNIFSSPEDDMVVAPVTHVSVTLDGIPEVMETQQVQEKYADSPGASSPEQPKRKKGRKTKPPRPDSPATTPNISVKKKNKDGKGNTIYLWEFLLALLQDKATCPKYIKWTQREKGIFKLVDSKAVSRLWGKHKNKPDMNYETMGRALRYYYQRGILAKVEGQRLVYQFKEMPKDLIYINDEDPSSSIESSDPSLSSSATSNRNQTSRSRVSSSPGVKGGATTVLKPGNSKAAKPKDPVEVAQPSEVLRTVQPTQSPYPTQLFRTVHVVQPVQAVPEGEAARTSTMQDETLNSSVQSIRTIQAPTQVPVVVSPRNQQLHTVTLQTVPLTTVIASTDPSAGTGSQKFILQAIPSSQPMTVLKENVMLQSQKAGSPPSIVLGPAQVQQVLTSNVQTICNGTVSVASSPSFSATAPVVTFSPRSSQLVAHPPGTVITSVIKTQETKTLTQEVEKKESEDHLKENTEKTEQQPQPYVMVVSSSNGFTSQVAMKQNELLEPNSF
Chain of ETV1 (P50549 whole entry): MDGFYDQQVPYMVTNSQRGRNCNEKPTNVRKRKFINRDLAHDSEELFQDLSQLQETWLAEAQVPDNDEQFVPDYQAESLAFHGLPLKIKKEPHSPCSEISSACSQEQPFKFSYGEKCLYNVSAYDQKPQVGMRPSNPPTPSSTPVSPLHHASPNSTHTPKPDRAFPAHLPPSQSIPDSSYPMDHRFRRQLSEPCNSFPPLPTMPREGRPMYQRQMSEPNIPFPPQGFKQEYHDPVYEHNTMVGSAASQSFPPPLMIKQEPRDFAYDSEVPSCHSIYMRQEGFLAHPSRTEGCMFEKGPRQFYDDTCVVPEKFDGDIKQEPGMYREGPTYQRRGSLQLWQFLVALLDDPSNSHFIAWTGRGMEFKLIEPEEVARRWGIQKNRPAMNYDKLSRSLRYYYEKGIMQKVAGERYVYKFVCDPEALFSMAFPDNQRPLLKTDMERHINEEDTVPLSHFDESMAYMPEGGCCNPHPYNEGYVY
Chain of ETV5 (P41161 whole entry): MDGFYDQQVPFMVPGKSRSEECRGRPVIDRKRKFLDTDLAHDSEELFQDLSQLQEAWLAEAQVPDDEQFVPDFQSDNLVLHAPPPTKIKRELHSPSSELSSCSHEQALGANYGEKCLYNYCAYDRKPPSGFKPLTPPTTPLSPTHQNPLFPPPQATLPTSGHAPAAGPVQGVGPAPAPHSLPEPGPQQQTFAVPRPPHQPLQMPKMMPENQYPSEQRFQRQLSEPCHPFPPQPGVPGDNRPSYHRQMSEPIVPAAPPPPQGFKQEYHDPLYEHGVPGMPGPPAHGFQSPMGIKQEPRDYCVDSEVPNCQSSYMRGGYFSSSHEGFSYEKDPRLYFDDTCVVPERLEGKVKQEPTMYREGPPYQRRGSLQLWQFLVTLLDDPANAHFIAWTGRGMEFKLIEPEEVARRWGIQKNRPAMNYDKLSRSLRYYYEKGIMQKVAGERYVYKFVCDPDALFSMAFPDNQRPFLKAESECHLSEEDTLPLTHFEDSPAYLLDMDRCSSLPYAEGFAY
Chain of ELF4 (Q99607 whole entry): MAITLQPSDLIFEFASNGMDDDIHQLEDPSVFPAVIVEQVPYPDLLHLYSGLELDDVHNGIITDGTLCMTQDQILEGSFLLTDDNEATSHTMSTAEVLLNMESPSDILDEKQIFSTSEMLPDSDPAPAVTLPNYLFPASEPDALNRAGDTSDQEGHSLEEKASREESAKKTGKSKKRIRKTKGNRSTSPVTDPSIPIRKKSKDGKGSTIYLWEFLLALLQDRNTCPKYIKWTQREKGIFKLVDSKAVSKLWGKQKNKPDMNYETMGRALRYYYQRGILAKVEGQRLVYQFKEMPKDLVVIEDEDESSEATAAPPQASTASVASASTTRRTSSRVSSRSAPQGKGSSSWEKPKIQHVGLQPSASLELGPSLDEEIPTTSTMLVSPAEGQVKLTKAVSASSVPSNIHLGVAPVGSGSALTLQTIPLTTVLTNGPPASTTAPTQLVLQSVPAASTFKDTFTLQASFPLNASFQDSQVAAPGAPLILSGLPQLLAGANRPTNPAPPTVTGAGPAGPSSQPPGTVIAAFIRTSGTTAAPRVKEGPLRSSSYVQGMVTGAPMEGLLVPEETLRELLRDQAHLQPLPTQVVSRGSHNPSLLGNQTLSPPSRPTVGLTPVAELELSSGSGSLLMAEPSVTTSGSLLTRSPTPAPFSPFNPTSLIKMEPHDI
Chain of CRX (O43186 whole entry): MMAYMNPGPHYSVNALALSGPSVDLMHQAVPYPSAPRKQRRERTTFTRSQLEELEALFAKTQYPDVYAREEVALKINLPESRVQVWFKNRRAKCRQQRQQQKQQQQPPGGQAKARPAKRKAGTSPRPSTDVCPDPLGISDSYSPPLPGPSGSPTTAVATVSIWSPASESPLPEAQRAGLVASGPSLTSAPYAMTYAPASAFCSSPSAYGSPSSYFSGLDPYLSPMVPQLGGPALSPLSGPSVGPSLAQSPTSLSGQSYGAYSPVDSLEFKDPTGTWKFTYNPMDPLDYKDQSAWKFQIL

Row | Sequence | binding signal [1] | binding signal [2] | binding signal [3] | binding signal [4] | binding signal [5] | binding signal [6] | binding signal [7] | binding signal [8] | binding signal [9] | binding signal [10] | binding signal [11] | binding signal [12] | binding signal [13] | binding signal [14] | binding signal [15] | binding signal [16] | binding signal [17] | binding signal [18]
1 | TGATGT | 1.31 fold enrichment (6-mer frequency, TF over GST control) | 1.31 fold enrichment (6-mer frequency, TF over GST control) | 1.19 fold enrichment (6-mer frequency, TF over GST control) | 1.13 fold enrichment (6-mer frequency, TF over GST control) | 1.26 fold enrichment (6-mer frequency, TF over GST control) | 1.14 fold enrichment (6-mer frequency, TF over GST control) | 1.25 fold enrichment (6-mer frequency, TF over GST control) | 1.41 fold enrichment (6-mer frequency, TF over GST control) | 1.12 fold enrichment (6-mer frequency, TF over GST control) | 1.26 fold enrichment (6-mer frequency, TF over GST control) | 1.22 fold enrichment (6-mer frequency, TF over GST control) | 1.11 fold enrichment (6-mer frequency, TF over GST control) | 1.32 fold enrichment (6-mer frequency, TF over GST control) | 1.31 fold enrichment (6-mer frequency, TF over GST control) | 1.26 fold enrichment (6-mer frequency, TF over GST control) | 1.21 fold enrichment (6-mer frequency, TF over GST control) | 1.05 fold enrichment (6-mer frequency, TF over GST control) | 1.26 fold enrichment (6-mer frequency, TF over GST control)
2 | GCATCC | 1.55 fold enrichment (6-mer frequency, TF over GST control) | 1.67 fold enrichment (6-mer frequency, TF over GST control) | 1.36 fold enrichment (6-mer frequency, TF over GST control) | 1.68 fold enrichment (6-mer frequency, TF over GST control) | 1.44 fold enrichment (6-mer frequency, TF over GST control) | 1.55 fold enrichment (6-mer frequency, TF over GST control) | 1.47 fold enrichment (6-mer frequency, TF over GST control) | 1.6 fold enrichment (6-mer frequency, TF over GST control) | 1.7 fold enrichment (6-mer frequency, TF over GST control) | 1.73 fold enrichment (6-mer frequency, TF over GST control) | 1.68 fold enrichment (6-mer frequency, TF over GST control) | 1.53 fold enrichment (6-mer frequency, TF over GST control) | 1.43 fold enrichment (6-mer frequency, TF over GST control) | 1.28 fold enrichment (6-mer frequency, TF over GST control) | 1.39 fold enrichment (6-mer frequency, TF over GST control) | 1.53 fold enrichment (6-mer frequency, TF over GST control) | – | 1.55 fold enrichment (6-mer frequency, TF over GST control)
